This note sets out measurements from PubChem BioAssay (NCATS).

Results filed as inconclusive are left out. Active and inactive are the calls of the source. Calls follow the shape of the dose curve; as a rule, active = well fitted curve in the direction sought with a large enough effect; inconclusive = small, poorly fitted or top-dose-only effect, or another doubt; inactive = no such curve, though single readings can be large; an effect the other way counts as inactive or inconclusive.

Assay [1] can be described thus: Cell Viability - LYMP1-002 - Assay at 16 hr (AID 948). Also: potency is read from the fitted curve at half-maximal effect. An outline of the steps:
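In this qHTS, lymphoblastoid LYMP1-002 cells (human) receive compounds for 16 hr at 37 C. Viability is taken from CellTiter-Glo ATP luminescence, and AC50 derives from standard Hill fits.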

Assay [2] can be described thus: MultiTox-Fluor Cytotoxicity Assay - LYMP1-002 - Live Cells (AID 955).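 Also: cells exposed to compound for 16 hours.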 An outline of the steps:
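Cytotoxicity in the human lymphoblastoid line LYMP1-002 is measured as loss of live-cell protease activity after 16 h treatment in complete culture medium. AC50 is derived from Hill-equation fits of qHTS concentration-response data.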

A short description of assay [3]: MultiTox-Fluor Cytotoxicity Assay - LYMP1-003 - Live Cells (AID 962).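 Also: cells exposed to compound for 16 hours at 37 °C; cytotoxic hits lower the live-cell protease signal.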 The gist of the method: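 Cells plated at 2500 per well and incubated 5 hr; compounds added and incubated 16 hr at 37 C; MultiTox-Fluor reagent added for 60 min at room temperature; fluorescence of liberated AFC measured at 405/510 nm.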
A short description of assay [4]: Cell Viability - LYMP1-003 - Assay at 24 hr (AID 963). Also: potency is read from the fitted curve at half-maximal effect. An outline of the steps:
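Acute toxicity in LYMP1-003 lymphoblastoid cells: 24 hr compound treatment at 37 C, ATP measured with CellTiter-Glo after 30 min at room temperature. AC50 derived by fitting the Hill equation to qHTS titrations.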

The nature of assay [5]: Cell Viability - LYMP2-003 (AID 965).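 Also: cells exposed to compounds for 24 h before reading; nearly all actives have a fitted effect of over 50% in size.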 An outline of the steps: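 qHTS, human lymphoblastoid line, 2500 cells/well, complete medium. 24 h drug, 37 C. ATP-based luminescent readout; Hill-fit AC50.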
Assay [6] can be described thus: MultiTox-Fluor Cytotoxicity Assay - LYMP1-002 - Dead Cells (AID 960).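 Also: cells exposed to compound for 16 h at 37 °C; nearly all actives have a fitted effect of over 60% in size.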 The gist of the method: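 Acute cytotoxicity in a human lymphoblastoid line is scored as rising dead-cell protease signal after 16 hr exposure at 37 C, measured fluorometrically (485/520).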
Assay [7] in a line: MultiTox-Fluor Cytotoxicity Assay - LYMP1-003 - Dead Cells (AID 961).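 Also: cells exposed to compound for 16 h at 37 °C; nearly all actives have a fitted effect of over 70% in size.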 Also: potency is read from the fitted curve at half-maximal effect. An outline of the steps: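 Human lymphoblastoid LYMP1-003 cells (2500/well) were treated with compounds for 16 hr at 37 C in complete medium. Dead-cell protease release was read by bis-AAF-R110 fluorescence (Ex/Em 485/520). AC50 came from Hill fits, normalized to DMSO and 15 uM tetraoctylammonium bromide.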

A short description of assay [8]: Cell Viability - LYMP1-003 - Assay at 40 hr (AID 964). Also: nearly all actives have a fitted effect of over 60% in size. Also: potency is read from the fitted curve at half-maximal effect. The gist of the method: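 This qHTS cytotoxicity screen treats human lymphoblastoid cells (LYMP1-003) with compounds for 40 hr and quantifies cellular ATP via luciferase luminescence.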
The nature of assay [9]: Cell Viability - LYMP2-004 (AID 966). Also: nearly all actives have a fitted effect of over 65% in size. An outline of the steps: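 Acute toxicity is scored as a concentration-dependent drop in intracellular ATP, quantified by luciferase luminescence, in human lymphoblastoid cells exposed to compound for 24 hr. AC50 derives from Hill-equation modelling.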
A short description of assay [10]: Cell Viability - LYMP2-009 (AID 968).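 Also: cells exposed to compound for 24 h at 37 °C; nearly all actives have a fitted effect of over 55% in size.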 Also: potency is read from the fitted curve at half-maximal effect.

On to `CN(C)CCC=C1c2ccccc2CCc2ccccc21`, for which the Potency result in [1] and in [4] was “inactive” throughout. In addition, the outcome in assay [2], in assay [3] and in assay [5] was inactive.
For the compound `Cc1cc2nc3c(=O)[nH]c(=O)nc-3n(C[C@H](O)[C@H](O)[C@H](O)CO)c2cc1C`, the Potency result in [1], in [4], in assay [8] and in [10] was “inactive” each time. Also, the call in [6], in [3], in [5] and in assay [9] was inactive. For the same compound, in assay [7], the Potency is 39.8 µM (active).
With `O=C1O[C@H]([C@@H](O)CO)C(O)=C1O`, the Potency result in assay [1], in assay [7], in assay [4], in assay [8] and in assay [10] was “inactive” in each case. Further, the call in assay [2], in [6], in assay [3], in assay [5] and in assay [9] was inactive.
As for `COc1ccccc1O`, the Potency entry in assay [1], in assay [7], in assay [4], in assay [8] and in assay [10] was “inactive” throughout. Besides, the compound was called inactive in assay [2], in assay [6], in assay [3], in assay [5] and in [9].
`Nc1ccc(S(=O)(=O)Nc2nccs2)cc1`: the Potency result in [1], in assay [7], in assay [4], in [8] and in assay [10] was “inactive” in each case. For the same compound, the compound was classed as inactive in assay [2], in assay [3], in assay [5] and in [9].
Turning to `Cc1c(O)cccc1C(=O)N[C@@H](CSc1ccccc1)[C@H](O)CN1C[C@H]2CCCC[C@H]2C[C@H]1C(=O)NC(C)(C)C`, the Potency in [1] is 50.1 µM (active); in assay [7], 50.1 µM (active); in [4], 39.8 µM (active); in assay [8], 39.8 µM (active); in assay [10], 50.1 µM (active).
For the compound `CCCCCCCCCCCCOS(=O)(=O)O`, the Potency result in assay [1], in assay [7], in assay [4], in [8] and in assay [10] was “inactive” each time. Further, the result in assay [2], in assay [6], in assay [3], in assay [5] and in assay [9] was inactive.
Take `Oc1cccc(O)c1`: the Potency result in [1], in [7], in [4], in [8] and in assay [10] was “inactive” each time. Also, the compound was called inactive in [2], in [3] and in assay [5].
Turning to `CC12CCC(CC1)C(C)(C)O2`, the Potency entry in [1], in [7], in assay [4], in assay [8] and in [10] was “inactive” throughout. Further, the call in assay [2], in [6], in assay [3] and in assay [5] was inactive.
Take `CCCCOC(=O)c1ccc(O)cc1`: the Potency entry in assay [1], in assay [7], in assay [4], in assay [8] and in [10] was “inactive” each time. Moreover, the compound was classed as inactive in assay [2], in [6], in assay [3], in assay [5] and in assay [9].
For the compound `C[C@]12C[C@H](O)[C@H]3[C@@H](CCC4=CC(=O)CC[C@@]43C)[C@@H]1CC[C@@H]2C(=O)CO`, the Potency entry in assay [1], in assay [7], in [4], in assay [8] and in assay [10] was “inactive” throughout. Further, the call in assay [2], in [6], in [3], in assay [5] and in assay [9] was inactive.
As for `NC(=O)c1ncn([C@@H]2O[C@H](CO)[C@@H](O)[C@H]2O)n1`, the Potency result in assay [1], in assay [7], in [4] and in [10] was “inactive” each time. The result in [2], in [6], in [3], in [5] and in assay [9] was inactive.
Take `Cc1cc(CC(=O)O)n(C)c1C(=O)c1ccc(Cl)cc1`: the Potency entry in assay [1], in assay [7], in assay [4], in assay [8] and in [10] was “inactive” each time. The compound was classed as inactive in assay [2], in assay [6], in assay [3], in assay [5] and in assay [9].
As to `NCCNCCNCCNCCN`, the Potency result in assay [1], in assay [7], in assay [4], in assay [8] and in assay [10] was “inactive” in each case. Moreover, the result in [2], in [6], in assay [3], in assay [5] and in [9] was inactive.
With `NC(=O)N/N=C/c1ccc([N+](=O)[O-])o1`, the Potency result in [1] and in assay [7] was “inactive” each time. Moreover, the result in assay [2], in [6], in assay [3] and in assay [9] was inactive.
For the compound `NCCNCCNCCN`, the Potency result in [1], in [7], in assay [4], in assay [8] and in assay [10] was “inactive” throughout. Further, the compound was called inactive in assay [2], in assay [6], in assay [3], in assay [5] and in assay [9].
Turning to `CC1(C)[C@@H]2CC[C@@]1(C)C(=O)C2`, the Potency entry in [1], in assay [7], in assay [4], in [8] and in assay [10] was “inactive” in each case. Moreover, the compound was classed as inactive in [2], in [3], in assay [5] and in [9].
`[Cl][In]([Cl])[Cl]`: the Potency entry in assay [1], in [7], in assay [4], in assay [8] and in assay [10] was “inactive” throughout. For the same compound, the compound was classed as inactive in assay [2], in assay [6], in [3], in assay [5] and in [9].
On to `O=C1c2c(O)cccc2Cc2cccc(O)c21`, for which the Potency entry in assay [1], in [7], in assay [4], in [8] and in assay [10] was “inactive” each time. Besides, the compound was called inactive in assay [2], in assay [3], in assay [5] and in assay [9].
